MmCpn inh: Inhibitors of TCP-1 ring complex (TRiC) of Methanococcus maripaludis (MmCpn): qHTS; 0.031% of 330,000 active; Potency, µM (top dose mostly 76.9 µM), without a hit: top-dose activity, negative = inhibition, actives largely listed as inhibitors; AID 504842, 2011; purified Mm-Cpn ATPase, ADP Transcreener TR-FRET; Chaperonin Mm-Cpn (Methanococcus maripaludis); further: potency means the concentration at half of the fitted maximal effect; on the % scale 0 is the no-effect control and ±100 the full control effect; nearly all actives have a fitted effect of over 80% in size
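ATPase turnover read by TR-FRET ADP competition (Eu cryptate antibody/ADP-d2, 665/590 nm): 10uM ATP final, 25nM Mm-CPN final, 30 min 37degC after 10-min compound preincubation, pH 7.4 Tris/KCl/MgCl2/DTT buffer.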
B2AR arrestin: qHTS assay of beta-arrestin-biased ligands of beta2-adrenergic receptor; Potency, µM (series often up to 46.1 µM), without a hit: at the highest dose activation, hits mostly activators; beta-arrestin recruitment to beta2AR, cell-based reporter; 0.02% of 330,000 active;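 further: potency means the concentration at half of the fitted maximal effect; 0% = DMSO controls and full agonism = EC100 isoproterenol or metaproterenol; nearly all actives have a fitted effect of over 65% in size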
TSHR antagonist: Antagonists of the Thyroid Stimulating Hormone Receptor: HTS campaign | AID 504810, 2011 | TSHR-expressing cells, TSH-stimulated cAMP HTRF, 2 h; hits give low values | 0.2% of 330,000 active | Thyrotropin receptor (Homo sapiens), P16473 | activity change, negative = inhibition, % at 11.5 µM;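 active means activity change below a set negative limit, meaning inhibition stronger than a set level, cut at about -70% in these data; inconclusive means activity change between two set negative limits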; further: on the % scale 0 is the no-effect control and ±100 the full control effect
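TSHR-expressing cells, 200/well, pre-treated with compound, then stimulated with EC80 TSH (4nM final) for 2 hours at 37 deg C. cAMP measured by competitive HTRF: anti-cAMP cryptate antibody in lysis buffer plus cAMP-d2, read after 30 minutes at room temperature.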
TCR act: Activators of T cell receptors: qHTS campaign | primary human leukocytes, anti-CD3, IL-2 HTRF, 48 h | Potency, µM (titrated, usually from 9.22 µM), for the others: at the top dose activation of IL-2 secretion, actives largely listed as activators | 330,000 tested, under 10 active | AID 504894, 2011; further: % of control where 0% means no effect
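48 hr co-incubation of compounds, a-CD3 beads and primary human leukocytes; IL-2 quantified homogeneously by HTRF with anti-IL-2 K and d2 conjugates.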
CCT chaperon mod: High-Throughput Screening for Modulators of Cytosolic Chaperonin Activity. activity change, % (test concentration not listed), hits read low. 0.3% of 360,000 active. purified chaperonin ATPase assay, HTRF ADP detection, 30 min; in the data active means activity change below about -30%; further: on the % scale 0 is the no-effect control and ±100 the full control effect
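Nucleotide hydrolysis assay: TRiC at 20–40 nM final (set by batch activity) with 10 uM ATP, 30 min at 37 °C, in presence of 76 uM compound. Detection by competitive ADP HTRF, 30 min ambient.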
An asterisk follows results filed as active; ! = not active in a repeat; [ ] = remark or other dose. An excerpt weighted towards active compounds, which were near 0.5% of everything screened. Unless noted, the call rests on the fitted dose curve; in most records, active means well fitted curve in the direction sought with a large enough effect; inconclusive means small, poorly fitted or top-dose-only effect, or another doubt; inactive means no such curve, though single readings can be large; an effect the other way counts as inactive or inconclusive.

Results for CC(=O)N1c2ccc(S(=O)(=O)NCC3CCC(C(=O)N4CCCCC4)CC3)cc2CC1C (configuration not stated) ?
MmCpn inh: -6%; B2AR arrestin: -1%; TSHR antagonist: -4; TCR act: 3%; CCT chaperon mod: 0

How did CC(C)(C)c1ccc2c(c1)C(=O)c1ccccc1C2=O do in these assays?
MmCpn inh: -13%; B2AR arrestin: 0%; TSHR antagonist: -1; TCR act: 8%[46.1 µM]; CCT chaperon mod: 1

What do the screens show for `Cc1[nH]c2ccccc2c1CCO`?
MmCpn inh: 1%; B2AR arrestin: 0%; TSHR antagonist: -1; TCR act: 7%; CCT chaperon mod: -31*

Results for CS(=O)(=O)N(CC(=O)NCCSC1CCCCC1)c1ccccc1 ?
MmCpn inh: inconclusive; B2AR arrestin: 0%; TSHR antagonist: 4; TCR act: -4%; CCT chaperon mod: -33*

Results for COc1cc(NC(=O)c2csc(-c3ccncc3)n2)cc(C(=O)Nc2cccc(C(F)(F)F)c2)c1 ?
MmCpn inh: -5%; B2AR arrestin: -1%; TSHR antagonist: -5; TCR act: 4%; CCT chaperon mod: -35*!

How did COc1ccc(-n2c(SCC(=O)Nc3ccccc3)nc(O)cc2=O)cc1 do in these assays?
MmCpn inh: -5%; B2AR arrestin: 0%; TSHR antagonist: -26; TCR act: 3%; CCT chaperon mod: -2

Results for O=C(NCCc1ccccc1)c1ccc(CS(=O)Cc2cccc(Cl)c2)o1 (configuration not stated) ?
MmCpn inh: 3%; B2AR arrestin: 0%; TSHR antagonist: 10; TCR act: 5%; CCT chaperon mod: 1

What do the screens show for `O=c1c(Cl)c(NCc2ccc(F)cc2)cnn1C12CC3CC(CC(C3)C1)C2`?
MmCpn inh: -1%; B2AR arrestin: -1%; TSHR antagonist: 0; TCR act: 3%[46.1 µM]; CCT chaperon mod: -31*

Results for CN(C(=O)CSc1nncn1-c1ccccc1)c1ccccc1 ?
MmCpn inh: -5%; B2AR arrestin: 0%; TSHR antagonist: 3; TCR act: 0%; CCT chaperon mod: -3

Results for O=C(COC(=O)/C=C/c1ccccc1)NCc1ccco1 ?
CCT chaperon mod: -56*

What do the screens show for `CCc1nnc(NC(=O)CCC(=O)N2CCN(Cc3cc(F)ccc3OC)CC2)s1`?
MmCpn inh: -2%; B2AR arrestin: 0%; TSHR antagonist: -5; TCR act: 4%; CCT chaperon mod: -1

What do the screens show for `COc1ccc(NC(=S)N(CCCN2CCOCC2)C(C)c2cc3ccccc3o2)cc1` (configuration not stated)?
MmCpn inh: 2%; B2AR arrestin: -1%; TSHR antagonist: 1; TCR act: -2%; CCT chaperon mod: 0

What do the screens show for `COc1ccc(NS(=O)(=O)c2ccc(-c3cnc(C4CC4)o3)cc2)cc1OC`?
MmCpn inh: 1%; B2AR arrestin: -1%; TSHR antagonist: -35; TCR act: 2%; CCT chaperon mod: -66*

Results for Cc1cc(=O)oc2cc(OCc3ccccc3)ccc12 ?
MmCpn inh: -4%; B2AR arrestin: 10%; TSHR antagonist: -6; CCT chaperon mod: 0

What do the screens show for `CC(C)(C)NC(=O)C(c1ccc(F)cc1)N(Cc1ccccc1Cl)C(=O)c1ccn[nH]1` (configuration not stated)?
MmCpn inh: -9%; B2AR arrestin: 1µM*; TSHR antagonist: 14; TCR act: -2%; CCT chaperon mod: -2

What do the screens show for `CC(c1cccs1)N(Cc1ccco1)C(=S)Nc1ccc(F)c(Cl)c1` (configuration not stated)?
MmCpn inh: 1%; B2AR arrestin: 0%; TSHR antagonist: 8; TCR act: -3%; CCT chaperon mod: -59*

Results for O=[N+]([O-])c1ccc(Cl)cc1Sc1nc2ccccc2o1 ?
MmCpn inh: 3%; B2AR arrestin: 0%; TSHR antagonist: -18; TCR act: -8%[46.1 µM]; CCT chaperon mod: -6

How did COC(=O)c1c(-c2ccc(OC)cc2)sc2ccc(N3CCOCC3)cc12 do in these assays?
MmCpn inh: 50µM*; B2AR arrestin: 0%; TSHR antagonist: -16; TCR act: 2%; CCT chaperon mod: -1
